Source: PubChem BioAssay
Most compounds without a hit are left out; they make up all but 2.7% or so of the library.
ERa coact inh – ERα–SRC-1 coactivator interaction inhibitors, primary screen, biochemical, TR-FRET, ERα LBD, estradiol-bound | TR-FRET ER-alpha LBD / SRC-1 peptide | inhibition, % at 25.6 µM | 86,000 tested, 1.7% active; in the data active means inhibition above about 50%
Target sequence (P03372 whole entry, looked up, the tested form may be a part): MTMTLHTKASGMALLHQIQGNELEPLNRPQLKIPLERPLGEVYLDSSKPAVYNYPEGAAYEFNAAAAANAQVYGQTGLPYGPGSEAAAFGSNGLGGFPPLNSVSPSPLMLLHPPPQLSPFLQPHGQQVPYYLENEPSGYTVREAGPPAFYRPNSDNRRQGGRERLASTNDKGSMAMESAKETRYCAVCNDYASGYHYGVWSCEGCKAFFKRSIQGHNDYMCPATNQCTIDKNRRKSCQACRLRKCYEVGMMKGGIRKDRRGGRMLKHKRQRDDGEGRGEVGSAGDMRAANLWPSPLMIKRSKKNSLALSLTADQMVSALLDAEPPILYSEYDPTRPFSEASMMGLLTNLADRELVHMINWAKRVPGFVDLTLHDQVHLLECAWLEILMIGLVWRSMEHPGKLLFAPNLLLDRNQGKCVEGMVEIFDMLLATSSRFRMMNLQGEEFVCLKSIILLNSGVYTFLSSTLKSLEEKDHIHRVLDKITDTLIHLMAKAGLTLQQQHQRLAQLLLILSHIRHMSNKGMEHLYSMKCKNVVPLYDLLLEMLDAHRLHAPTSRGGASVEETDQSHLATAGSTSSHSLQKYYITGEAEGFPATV
ERb SRC1 inh – inhibitors of ERβ-SRC1 coactivator interaction, primary screen, biochemical, TR-FRET, ERβ LBD, SRC-1 peptide; Estrogen receptor beta (Homo sapiens), Q92731; TR-FRET ER-beta LBD / SRC1-Cy5 peptide binding; receptor agonist-loaded with 1 µM estradiol; inhibition, % at 25.6 µM; 86,000 tested, 1.3% active;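 active means compounds whose percent inhibition of the receptor-coactivator binding signal exceeds about 50% in the single-dose screen, limit read from the data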
MRP1 act – H69AR viability gain despite doxorubicin, primary screen, MRP-1 activator project, H69AR cells, CellTiter-Glo; viability rescue; viability increase, % at 10 µM; 140,000 tested, 0.61% active; AID 799, 2007;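 active means viability gain under doxorubicin at or above a set limit, the compound median plus 3 SD, cut at about 4.7% in these data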;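 further: MRP-1 overexpressing cells given doxorubicin 25 µM after compound pretreatment; 18-22 h compound pretreatment then 72 h with doxorubicin before readout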
ERa SRC1 pot – enhancers of ERα–SRC-1 coactivator binding, primary screen, biochemical, TR-FRET, ERα LBD, low estradiol | TR-FRET ERalpha-LBD/SRC-Cy5 coactivator binding, 2 h; 100 = basal binding, no effect | coactivator binding (% of control), % at 25.6 µM | 86,000 tested, 1.3% active | AID 639, 2007; in the data active means activity above about 200%;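 further: binding measured in presence of low estradiol as agonist stimulus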
MRP resist rev – reversal of MRP1-mediated doxorubicin resistance, primary screen, H69AR cells, doxorubicin co-treatment; H69AR cells + 2 uM doxorubicin, CellTiter-Glo, 72 h; differential viability (reversal), % at 10 µM; 85,000 tested, 0.04% active; AID 602, 2007;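 active means viability drop by adding the cancer drug above about 55%, with treated viability meeting a 40% cutoff, limit read from the data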;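 further: larger differential means the compound sensitizes cells more to doxorubicin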
A number is an active result; [ ] = dose if it differs, or a comment.

O=C(NCc1ccco1)c1cc(-c2cccs2)nc2ccccc12 was read as MRP1 act inactive.
For CCOC(=O)/C=C1\SCC(=O)N1CC(=O)Nc1ccc(OC)c(OC)c1 the results were MRP1 act inactive.
Screening CC(C)COC(=O)c1nnsc1NC(=O)Nc1ccccc1 returned ERa coact inh 64.3[fluorescence artefact?], ERb SRC1 inh 60.8, MRP1 act inactive, ERa SRC1 pot inactive and MRP resist rev inactive.
Screening Cc1ccccc1CNC(=O)c1ccc(CSCc2ccccc2)cc1 returned MRP1 act inactive.
For COc1cc(C)c(Cl)c(C)c1S(=O)(=O)NCc1ccc2c(c1)OCO2 the results were ERa coact inh inactive, ERb SRC1 inh inactive, MRP1 act inactive, ERa SRC1 pot inactive and MRP resist rev inactive.
Screening COC(=O)c1cc(Cl)c(N)cc1OC returned ERa coact inh inactive, ERb SRC1 inh inactive, MRP1 act inactive, ERa SRC1 pot inactive and MRP resist rev inactive.
O=C(CSc1ncnc2c1oc1ccccc12)Nc1ccccc1C(F)(F)F was read as ERa coact inh inactive, ERb SRC1 inh inactive, MRP1 act inactive, ERa SRC1 pot 721[fluorescence artefact?] and MRP resist rev inactive.
Cc1ccc2nc3c(cc(C#N)c(=N)n3CCCN3CCOCC3)c(=O)n2c1 was read as ERa coact inh inactive, ERb SRC1 inh inactive, ERa SRC1 pot inactive and MRP resist rev inactive.
`c1coc(-c2nnc(-c3ccc4c(c3)OCO4)o2)c1` gave ERa coact inh 65[fluorescence artefact?], ERb SRC1 inh inactive, MRP1 act inactive, ERa SRC1 pot inactive and MRP resist rev inactive.
For COc1ccc(/C=N/Nc2nnc(-c3ccccc3)c(=O)[nH]2)cc1 the results were MRP1 act inactive.
For O=C(NCc1ccc(F)cc1)c1noc2c1CCCCC2 the results were ERa coact inh inactive, ERb SRC1 inh inactive, MRP1 act inactive, ERa SRC1 pot inactive and MRP resist rev inactive.
For COc1cccc(C(=O)N2CCN(C(=O)c3cccc(F)c3)CC2)c1 the results were ERa coact inh inactive, ERb SRC1 inh inactive, MRP1 act inactive, ERa SRC1 pot inactive and MRP resist rev inactive.
For CCOc1c(OC(C)=O)ccc(/C=C/c2ccc3cccc(OC)c3n2)c1[N+](=O)[O-] the results were MRP1 act inactive.
CCc1nnc2sc(-c3ccc(NC(=O)CSc4ccc(Cl)cc4)cc3)nn12 was read as ERa coact inh inactive, ERb SRC1 inh inactive, ERa SRC1 pot 225[fluorescence artefact?] and MRP resist rev inactive.
`CN1CCN(c2ccc(Cl)cc2NC(=O)c2nn(-c3ccccc3)c(=O)c3ccccc23)CC1` gave ERa coact inh inactive, ERb SRC1 inh inactive, MRP1 act inactive, ERa SRC1 pot 242.1[fluorescence artefact?] and MRP resist rev inactive.
`CCC(C)NC(=O)C1CCCN(C(=O)Nc2ccc(F)cc2)C1` (centres undefined) gave ERa coact inh inactive, ERb SRC1 inh inactive, MRP1 act inactive, ERa SRC1 pot 294.6 and MRP resist rev inactive.
Screening Cc1ccc(Nc2nc(N)nc(CSc3nnnn3-c3ccccc3)n2)cc1 returned ERa coact inh 61.8[fluorescence artefact?], ERb SRC1 inh inactive, MRP1 act inactive, ERa SRC1 pot 218.5[fluorescence artefact?] and MRP resist rev inactive.
`O=C(Cc1ccccc1)Nc1ccc(SC(F)F)cc1` gave MRP1 act inactive.
Screening Cc1nc(N2CCN(Cc3ccccc3)CC2)nc2c1C(=O)CC(c1ccco1)C2 (centres undefined) returned ERa coact inh inactive, ERb SRC1 inh inactive, MRP1 act 5.6, ERa SRC1 pot inactive and MRP resist rev inactive.
For O=C(CSc1ncnc2c1oc1ccccc12)N1CCCc2ccccc21 the results were ERa coact inh inactive, ERb SRC1 inh inactive, MRP1 act inactive, ERa SRC1 pot 202[fluorescence artefact?] and MRP resist rev inactive.
Screening N#Cc1cc2c(nc1SCc1ccccc1)CCCC2 returned MRP1 act inactive.
For Cc1ccc(-c2nnc(N3CCN(C(=O)CN4C(=O)c5ccccc5C4=O)CC3)c3ccccc23)cc1 the results were ERa coact inh 58.5, ERb SRC1 inh inactive, ERa SRC1 pot inactive and MRP resist rev inactive.
Cc1ccc(CSCC(=O)NN=C2CCN(C)CC2)cc1 was read as MRP1 act inactive.
CN1CCN(C(=S)SCC(=O)Nc2nc(-c3ccccc3)c(-c3ccccc3)o2)CC1 was read as MRP1 act inactive.
`CCCc1nc2ccccc2n2cc3c(=O)n(C)c(=O)n(C)c3c12` gave ERa coact inh inactive, ERb SRC1 inh inactive, ERa SRC1 pot inactive and MRP resist rev inactive.
`Cc1ccc(S(=O)(=O)c2c(C)cc(C)nc2Cl)c(C)c1` gave MRP1 act inactive.
C=CCn1c(SCC(=O)Nc2ccc(C(=O)OCC)cc2)nnc1-c1cccs1 was read as ERa coact inh inactive, ERb SRC1 inh inactive, MRP1 act inactive, ERa SRC1 pot 755[fluorescence artefact?] and MRP resist rev inactive.
`O=C(Nc1cnc2ccccn2c1=O)c1ccc(F)cc1` gave ERa coact inh inactive, ERb SRC1 inh 64.9, MRP1 act inactive, ERa SRC1 pot inactive and MRP resist rev inactive.
`CCOC(=O)Cc1c(C)nc2c(-c3ccc(Cl)cc3)c(C)[nH]n2c1=O` gave ERa coact inh inactive, ERb SRC1 inh inactive, MRP1 act inactive, ERa SRC1 pot 248[fluorescence artefact?] and MRP resist rev inactive.
`Fc1ccc(NCc2cccnc2)cc1F` gave ERa coact inh 62, ERb SRC1 inh inactive, MRP1 act inactive, ERa SRC1 pot inactive and MRP resist rev inactive.
Screening N#Cc1nc(COc2ccc(Br)cc2)oc1NCCN1CCOCC1 returned MRP1 act 7.7.
For Brc1ccc(OCc2nc(-c3ccccn3)n[nH]2)cc1 the results were ERa coact inh inactive, ERb SRC1 inh inactive, MRP1 act 8.4, ERa SRC1 pot inactive and MRP resist rev inactive.
For COC(=O)c1cnn(-c2cc(Oc3ccccc3)ncn2)c1N the results were MRP1 act 5.7.
c1ccc(-c2csc3nnc(SCc4ccc5c(c4)OCCO5)n23)cc1 was read as MRP1 act inactive.
For CN(C)c1nccc(Nc2ccccc2)c1C#N the results were ERa coact inh 99[fluorescence artefact?], ERb SRC1 inh inactive, MRP1 act inactive, ERa SRC1 pot inactive and MRP resist rev inactive.
`Cc1ccc(-c2cc3nc(-c4ccccc4)cc(N4CCC5(CC4)OCCO5)n3n2)cc1` gave ERa coact inh inactive, ERb SRC1 inh inactive, MRP1 act inactive, ERa SRC1 pot 283.7[fluorescence artefact?] and MRP resist rev inactive.
